In PubChem BioAssay (NCATS) one finds Potency, activity, negative = cell killing and max response data, which are given here for eight compounds.

The structures appear in SMILES notation. Where “and” joins values, the source holds several entries; their conditions need not be identical. Equal entries are not always repeated. Inconclusive results are not listed. The source holds several records for some structures; these can differ, active in one and inactive in another. Calls of active or inactive are those of the source. Unless noted, calls follow the shape of the dose curve; as a rule, active = well fitted curve in the direction sought with a large enough effect; inconclusive = small, poorly fitted or top-dose-only effect, or another doubt; inactive = no such curve, though single readings can be large; an effect the other way counts as inactive or inconclusive.

For test [1], the system named is MKL-2. In words: qHTS assay to identify novel small-molecules to repurpose for Merkel cell carcinoma treatment (AID 1296009). Also: nearly all actives have a fitted effect of over 60% in size. Also: potency is read from the fitted curve at half-maximal effect. The following applies: MCC and control cell lines, CellTiter-Glo viability, 72 h; series mostly up to 46 µM. Summed up:
(§1)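 Cell viability, measured as CellTiter-Glo luminescence, was normalized between DMSO and no-cell wells. The cells had been exposed to 8- or 11-point compound dilutions for 72 hr at 37 degree celsius.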
A general note: Quantitative high-throughput screening tests each substance at several concentrations.

The test system of test [2] is UISO. The description is as above. Conditions: MCC and control cell lines, CellTiter-Glo viability, 72 h; series mostly up to 46 µM. In a few lines: as §1
For orientation: In ATP-based viability assays light output follows the ATP content of the culture.

The test system of test [3] is WaGa. The description is as above. The following applies: MCC and control cell lines, CellTiter-Glo viability, 72 h; series mostly up to 46 µM. In a few lines: as §1
Test [4] relates to C33A. The test is described as follows: Primary qHTS to identify gynecologic anti-cancer compounds using libraries of approved drugs and bioactive compounds (AID 1345084). Also: nearly all actives have a fitted effect of over 55% in size. Also: potency is read from the fitted curve at half-maximal effect. The following applies: Gynecologic cancer cell panel viability, ATPlite luminescence, 48 h; series mostly up to 57.5 µM. In a few lines: (§2)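 In this quantitative HTS, cell killing is estimated from loss of ATP-dependent luciferase light. Cells see five compound concentrations over a 48 h exposure.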

The subject of test [5] is CASKI. The description is as above. The following applies: Gynecologic cancer cell panel viability, ATPlite luminescence, 48 h; series mostly up to 57.5 µM. In a few lines:
as §2

The test system of test [6] is Es-2. The description is as above. Conditions: Gynecologic cancer cell panel viability, ATPlite luminescence, 48 h; series mostly up to 57.5 µM. In a few lines:
as §2

Test [7] has as its system HeLa. Described as above. The following applies: Gynecologic cancer cell panel viability, ATPlite luminescence, 48 h; series mostly up to 57.5 µM. Summed up:
as §2

Test [8] concerns Hek293T. The description is as above. The following applies: Gynecologic cancer cell panel viability, ATPlite luminescence, 48 h, control line for the selectivity index; series mostly up to 57.5 µM. Summed up:
as §2

Test [9] relates to JEG-3. The description is as above. The following applies: Gynecologic cancer cell panel viability, ATPlite luminescence, 48 h; series mostly up to 57.5 µM. In a few lines:
as §2

For test [10], the system named is OV90. Described as above. The following applies: Gynecologic cancer cell panel viability, ATPlite luminescence, 48 h; series mostly up to 57.5 µM. Summed up: as §2
The test system of test [11] is PA-1. The test is described as above. The following applies: Gynecologic cancer cell panel viability, ATPlite luminescence, 48 h; series mostly up to 57.5 µM. Summed up:
as §2

Test [12] deals with Tov-21-G. The description is as above. The following applies: Gynecologic cancer cell panel viability, ATPlite luminescence, 48 h; series mostly up to 57.5 µM. In a few lines:
as §2

Test [13] relates to Tov112D. The test is described as above. The following applies: Gynecologic cancer cell panel viability, ATPlite luminescence, 48 h; series mostly up to 57.5 µM. In a few lines:
as §2

Test [14] can be described thus: Drug repurposing screens with cells derived from glioblastoma tumor samples (AID 1345199). Also: nearly all actives have a fitted effect of over 40% in size. Also: potency is read from the fitted curve at half-maximal effect. As to activity, negative = cell killing: % is scaled to controls: 0 for no effect and ±100 for the full control effect. The following applies: GBM patient neurospheres viability, ATP luminescence, 48 h. Summed up:
(§3)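 Primary testing used CD133+ neurospheres from four GBM patients, seven concentrations, 48 h exposure and ATP-based viability; confirmation added three slower-growing patient lines.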

Test [15] deals with CAOV3. The test is described as follows: Primary qHTS to identify gynecologic anti-cancer compounds using libraries of approved drugs and bioactive compounds (AID 1345084). Also: nearly all actives have a fitted effect of over 55% in size. Also: potency is read from the fitted curve at half-maximal effect. Conditions: Gynecologic cancer cell panel viability, ATPlite luminescence, 48 h; series mostly up to 57.5 µM. In a few lines: as §2
Test [16] relates to SKOV3. The test is described as above. Conditions: Gynecologic cancer cell panel viability, ATPlite luminescence, 48 h; series mostly up to 57.5 µM. Summed up:
as §2

Test [17] deals with Nuclear receptor subfamily 1 group I member 2 (Rattus norvegicus) (UniProt Q9R1A7). The test is described as follows: qHTS assay for small molecule activators of the rat pregnane X receptor (rPXR) signaling pathway (AID 651751; call rule not given here; also: 0% is about no effect). Conditions: rPXR reporter cells, luciferase (One-Glo), 24 h.
Sequence of Nuclear receptor subfamily 1 group I member 2 (Rattus norvegicus) (Q9R1A7 whole entry, looked up): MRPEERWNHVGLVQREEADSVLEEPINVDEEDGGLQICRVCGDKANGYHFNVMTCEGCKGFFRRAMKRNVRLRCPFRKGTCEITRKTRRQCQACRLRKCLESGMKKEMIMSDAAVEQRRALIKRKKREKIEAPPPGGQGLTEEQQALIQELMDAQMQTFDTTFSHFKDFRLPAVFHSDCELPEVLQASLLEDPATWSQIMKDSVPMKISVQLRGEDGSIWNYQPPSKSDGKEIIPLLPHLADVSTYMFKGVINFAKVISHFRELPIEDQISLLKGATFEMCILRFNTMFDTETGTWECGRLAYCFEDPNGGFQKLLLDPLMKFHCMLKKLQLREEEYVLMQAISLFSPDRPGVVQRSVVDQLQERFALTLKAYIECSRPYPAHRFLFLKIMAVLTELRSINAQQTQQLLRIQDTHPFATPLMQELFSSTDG
The nature of test [18]: qHTS assay to identify inhibitors of the type 1 interferon - major histocompatibility complex class I in skeletal muscle: Counter screen cell viability and HiBit confirmation (AID 1347412). Also: nearly all actives have a fitted effect of over 60% in size. Also: potency is read from the fitted curve at half-maximal effect. Conditions: iHSKM muscle cells + IFN-b, HiBiT or CellTiter-Glo, 24 h; Potency: HiBiT; Viability, at 45.9 µM (top of the series). In a few lines: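 Duplicate plates, pinned identically: one read for HiBiT-tagged endogenous HLA-B luminescence, the other for ATP-content viability via CellTiter Glo. Cells were genome-engineered human myoblasts given 4 ng/ml IFN-b; compounds 12-pt, 1:3 from 46 uM final; 24 hr exposure.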

The test system of test [19] is astro. In words: Drug repurposing screens with cells derived from glioblastoma tumor samples (AID 1345199). Also: nearly all actives have a fitted effect of over 40% in size. Also: potency is read from the fitted curve at half-maximal effect. As to activity, negative = cell killing: % is scaled to controls: 0 for no effect and ±100 for the full control effect. Conditions: viability, ATP luminescence, 48 h; series mostly up to 45.9 µM. Summed up: as §3
Setting [20] is: at 46.1 µM (top of the series), tumour line C.
Where [21] appears, read: at 45.9 µM (top of the series), tumour line B.
Setting [22] is: at 45.9 µM (top of the series), tumour line D.
Setting [23] is: at 46 µM (top of the series), tumour line A.

As for `CCCCc1oc2ccccc2c1C(=O)c1cc(I)c(OCCN(CC)CC)c(I)c1`, the Potency in test [1] is 13.3 µM (active); in test [14] (tumour line A), 7.08 µM (active); in [14] (tumour line B), 25.1 µM (active); in test [14] (tumour line D) it was 11.2 µM (active). For the same compound, the Potency entry in test [2], in test [3], in [4], in [5], in test [6] and in test [7] was “inactive” each time. The Potency result in test [8], in test [9], in test [10], in test [11], in test [12] and in [13] was “inactive” throughout. Also, the activity, negative = cell killing in test [14] (setting [20]) was 2% (inactive).

In the case of `CN(Cc1cnc2nc(N)nc(N)c2n1)c1ccc(C(=O)N[C@@H](CCC(=O)O)C(=O)O)cc1`, the Potency result in test [1], in test [15] and in test [16] was “inactive” throughout. Moreover, the Potency was 0.199 µM (active) in test [7], 0.158 µM (active) in test [8], 0.316 µM (active) in test [9] and 0.1 µM (active) in test [12]. The activity, negative = cell killing in test [14] (setting [21]) was 5.57% (inactive); in [14] (setting [22]), 3.85% (inactive); in test [14] (setting [23]), 1.95% (inactive); in [14] (setting [20]) it was -0.888% (inactive). Further, the max response in test [17] was -4.55% (inactive).

On to `O=C1c2c(O)ccc(O)c2C(=O)c2c(NCCNCCO)ccc(NCCNCCO)c21`, for which the Potency in test [1] was 0.006 µM (active); in test [2], 526 nM (active) and 668 nM (active); in test [3] it was 74.3 nM (active) and 4.7 nM (active); in [4] it was 2.51 µM (active); in [5], 2.82 µM (active); in test [7] it was 15.8 µM (active). Also, the Potency in [8] was 10 µM (active); in test [9], 11.2 µM (active); in test [10] it was 28.2 µM (active); in test [12] it was 28.2 µM (active); in test [14] (tumour line A), 3.98 µM (active); in test [14] (tumour line B), 8.91 µM (active). Besides, the Potency in test [14] (tumour line D) was 5.62 µM (active); in test [18], 1.76 µM (active). For the same compound, the activity, negative = cell killing in test [14] (at 20 µM (top of the series), tumour line C) is -23.1% (inactive).

`N[C@@H](Cc1c[nH]c2ccc(O)cc12)C(=O)O`: the Potency result in test [1], in [4], in [5], in [6], in test [7] and in test [8] was “inactive” in each case. Also, the Potency entry in test [9], in [11], in test [16], in test [12], in test [13] and in test [19] was “inactive” in each case. The activity, negative = cell killing in test [14] (setting [21]) was -15.2% (inactive); in test [14] (setting [22]), -5.01% (inactive); in test [14] (setting [23]), -33.5% (inactive); in [14] (setting [20]) it was -4.77% (inactive). The max response in test [17] is 2.83% (inactive).

Turning to `CC(CCc1ccc(O)cc1)NCCc1ccc(O)c(O)c1` (stereo not drawn), the Potency is 23.5 µM (active) and 11.9 µM (active) in test [1]; 28.2 µM (active) in test [14] (tumour line A); 31.6 µM (active) in test [14] (tumour line B). Also, the Potency entry in test [3], in [4], in test [15], in [5], in [6] and in test [7] was “inactive” each time. Moreover, the Potency entry in test [8], in [9], in [10], in test [12] and in test [13] was “inactive” each time. Moreover, the activity, negative = cell killing in [14] (setting [20]) is 5.45% (inactive).

Take `O=c1c(-c2ccc(O)cc2)coc2cc(O)cc(O)c12`: the Potency result in test [1], in [2], in test [4], in [6], in test [8] and in [10] was “inactive” in each case. In addition, the Potency entry in test [3] is “inactive and 26.6 µM (active)”; in test [12] it was 3.98 µM (active). In addition, in test [14] (setting [20]), the activity, negative = cell killing is -25.8% (inactive). Further, the max response in [17] is -0.208% (inactive) and 4.35% (inactive).

With `CN(C)CCC=C1c2ccccc2C=Cc2ccccc21`, the Potency result in [2], in test [3], in [4], in [15], in [5] and in [7] was “inactive” throughout. Besides, the Potency result in [8], in [9], in test [11] and in test [12] was “inactive” throughout. The activity, negative = cell killing in [14] (setting [20]) is 15.9% (inactive). Moreover, in test [14] (tumour line A), the Potency was 14.1 µM (active).

Regarding `OCCN1CCN(CCCN2c3ccccc3Sc3ccc(C(F)(F)F)cc32)CC1`, the Potency in test [1] was 20.9 µM (active) and 21.1 µM (active); in test [3], 20.9 µM (active); in test [14] (tumour line A), 1.26 µM (active); in test [14] (tumour line D), 10 µM (active). For the same compound, the Potency entry in test [2], in test [4], in test [6], in test [7], in test [9] and in test [11] was “inactive” each time. In addition, the Potency result in test [16], in [12], in test [13] and in test [18] was “inactive” throughout. Moreover, the activity, negative = cell killing in test [14] (setting [20]) is -28.6% (inactive).
